An excerpt weighted towards active compounds, which were near 4.3% of everything screened.
NadD inh – inhibitors of S. aureus NadD, primary screen, biochemical, colorimetric, uHTS. Nicotinate-nucleotide adenylyltransferase NadD (Staphylococcus aureus N315). purified NadD enzyme, colorimetric absorbance read-out. inhibition, % at 20 µM. actives 0.78% (n = 360,000); in the data active = inhibition above about 26%
FAS-TE inh – FAS thioesterase domain inhibitors, primary screen, biochemical, fluorescence intensity, uHTS; AID 602261, 2012; actives 0.67% (n = 360,000); Fatty acid synthase (Homo sapiens), P49327; inhibition, % at 15 µM; recombinant FAS-TE, OMFH fluorogenic substrate, fluorescence endpoint;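 active = compounds whose normalised, plate-corrected inhibition of enzyme fluorescence in the single-dose primary screen is 50% or more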;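 also: 0% = DMSO with enzyme and 100% = substrate without enzyme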
rCAG RNA binder – binders of r(CAG) RNA repeats, primary screen, biochemical, fluorescence; r(CAG) RNA repeat, TO-PRO-1 dye displacement fluorescence; inhibition, % at 3 µM; actives 1.3% (n = 370,000);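 active = inhibition above the plate cutoff, the mean of all test compounds on that plate plus 3 SD, cut at about 35% in these data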;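 also: 0% = DMSO alone and 100% = 100 µM mitoxantrone as full dye displacement; higher means more dye released from RNA so lower well fluorescence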
GRIN3A LBD mod – binders of NR3A ligand-binding domain, primary screen, biophysical, differential scanning fluorimetry, uHTS. Glutamate receptor ionotropic, NMDA 3A (GRIN3A) ligand-binding domain. actives 2.5% (n = 340,000). NR3A LBD differential scanning fluorimetry, Tm shift; 0% = protein alone, 100% = glycine-bound protein. Tm shift relative to glycine control, % at 25 µM;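 active = melting temperature shift of at least 10% of the positive control shift, at one fixed dose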
NadD inh conf – inhibitors of S. aureus NadD, confirmation, biochemical, colorimetric, single concentration; inhibition, % at 20 µM; AID 624309, 2012; purified S. aureus NadD, colorimetric enzyme assay; actives 13% (n = 2,000); shares compounds with NadD inh; in the data active = inhibition mostly above about 42%, no sharp cut-off; inactive = mostly below about 42%
* = called active by the depositor; . = not tested or not shown.

SMILES | NadD inh | FAS-TE inh | rCAG RNA binder | GRIN3A LBD mod | NadD inh conf
CC1CCN(C(=O)C2CCCN(C(=O)c3ccc4c(c3)NC(=O)CS4)C2)CC1 (configuration not stated) | . | . | 0 | . | .
C=CCN(CC=C)S(=O)(=O)c1ccc(NC(=S)NC(=O)/C=C/c2cccc3ccccc23)cc1 | 31* | 12 | 7 | -1 | 4
Cc1cc(C)cc(NC(=O)C(OC(=O)c2ccc(NC(=O)CC#N)cc2)c2ccccc2)c1 (configuration not stated) | 40* | 23 | 31 | . | 45*
CCOc1ccc(N(CC(=O)Nc2c(C)n(C)n(-c3ccccc3)c2=O)S(=O)(=O)c2ccc(C)c(C)c2)cc1 | . | . | 2 | . | .
COc1ccc(S[C@]2(C(=O)N3CCOCC3)CC(=O)N(C(=O)Nc3ccc(C)c(Cl)c3)[C@@H]2c2ccc(OC)cc2)cc1 | . | . | 14 | . | .
CC1Cc2ccccc2N1Cc1nc2scc(-c3cccs3)c2c(=O)[nH]1 (configuration not stated) | 46* | 5 | 11 | -2 | -4
O=C(Nc1ccc(Oc2cccnc2)cc1)C1CCN(Cc2ccc(F)cc2)CC1 | -6 | -4 | -8 | 2 | .
CCOc1ccc(C(=O)Nc2cc(NC(=O)c3ccc(OCC)c(Cl)c3)cc(C(=O)O)c2)cc1Cl | 30* | 18 | 12 | 23* | 13
O=C(CNc1cccc2ccccc12)N/N=C/c1ccc([N+](=O)[O-])cc1 | 40* | 18 | 25 | 14* | 44*
Cc1ccc(Cl)cc1Nc1nc(-c2sc(NC(=O)c3ccco3)nc2C)cs1 | 36* | 12 | 30 | -6 | 15
Cc1sc(NC(=O)Cc2ccc3c(c2)OCO3)nc1-c1ccc2c(c1)CCN2C(=O)c1cccc(F)c1 | 34* | 37 | 24 | -5 | 20
COC(=O)c1cccc(CN2C(=O)SC(Nc3ccccc3)C2=O)c1 (configuration not stated) | 31* | 4 | 29 | 0 | -6
O=C(CN(CCc1ccccc1)S(=O)(=O)c1ccccc1)N1CCOCC1 | . | . | 2 | . | .
O=C(N[C@H]1C/C=C\C[C@@H](CC(=O)N(CCO)Cc2ccccc2)C(=O)N[C@H](Cc2c[nH]c3ccccc23)COC1=O)OCC1c2ccccc2-c2ccccc21 | 36* | 13 | 14 | -5 | 25
COc1cc2nc(N3CCNCC3)nc(N)c2cc1OC | 34* | -11 | -2 | 5 | 19
CCN=C1NC(c2cccc(F)c2)C(C(=O)OC)=C(C)N1Cc1ccccc1C(F)(F)F (configuration not stated) | . | . | 2 | . | .
CC(=O)Oc1ccc(C(=O)[C@H]2[C@H]3C(=O)N(c4cccc5ccccc45)C(=O)[C@H]3[C@@H]3C=CC=NN32)cc1 | 45* | 0 | 26 | -15 | 24
N#CC1=C2SCN(c3ccccc3)CN2C(=O)CC1c1cccs1 (configuration not stated) | 44* | 0 | 28 | -3 | 16
O=C1CC(=C2c3ccccc3-c3ccccc32)C(=O)N1CCN1CCN(c2ccccc2)CC1 | 38* | 20 | 14 | -3 | 27
O=C(c1nn2c(C(F)(F)F)cc(-c3ccco3)nc2c1Br)N1CCCc2ccccc21 | 31* | 14 | 7 | -3 | 5
COc1ccc(-c2[nH]ncc2CN2CCCCCCC2)c(OC)c1 | 30* | -6 | 1 | -2 | 15
CCc1ccc(OC(=O)Cc2ccc(OC)c(S(=O)(=O)N3CCOCC3)c2)cc1 | -5 | 22 | -3 | 1 | .
CCOCCCNC(=O)c1ccccc1SC | -5 | -5 | 2 | 0 | .
O=C(Cc1c[nH]c2ccccc12)Nc1ccc(Nc2cccnc2)c(-c2cccc(Cl)c2)c1 | . | . | 15 | . | .
N#C/C(=C\c1c[nH]c2ccccc12)C(=O)Nc1ncc(Cc2ccc(Cl)cc2Cl)s1 | 38* | -7 | 10 | 38* | -5
SMILES | NadD inh | FAS-TE inh | rCAG RNA binder | GRIN3A LBD mod | NadD inh conf
CCN1c2ccccc2NC2C1C(C(C)=O)C(=O)N2c1ccc(Cl)cc1 (configuration not stated) | 37* | 4 | 10 | -2 | 5
COc1cccc(O[C@H]2C=C[C@@H](c3ccccc3)O[C@@H]2CO)c1 | . | . | 5 | . | .
COCCCNC(=O)C[C@@H]1C[C@@]2(C(=O)OC)CCCCC=C2N(CCC2=CCCCC2)C1=O | -2 | -7 | 1 | . | .
CCc1ccccc1NC(=O)c1cccc(NC(=O)/C=C/c2ccco2)c1 | 3 | 0 | 10 | -4 | .
CC1=CC(=O)N(c2cccc3c(N4C(=O)C=C(C)C4=O)cccc23)C1=O | 58* | 5 | 36* | 3 | 41
O=C(NC1CC1)C1CCN(S(=O)(=O)c2cc([N+](=O)[O-])ccc2Cl)CC1 | 52* | 3 | 21 | -1 | 29
CCOc1ccc(CCN2C(=S)N([C@@H](CC(C)C)CN3CCCC3CN3C(=S)NC[C@@H]3Cc3ccc(O)cc3)C[C@@H]2CC(C)C)cc1 (some centres not stated) | 36* | -99 | 6 | 12* | 7
O=C(Oc1ccccc1)c1ccc(NC(=O)c2ccco2)cc1 | 0 | -1 | 6 | -8 | .
O=S(=O)(c1ccccc1)n1c(CN2CCOCC2)nc2ccccc21 | . | . | 3 | . | .
O=C(Nc1nnc(-c2ccc3c(c2)CCCC3)o1)c1ccc(Cl)cc1Cl | 36* | 4 | 57* | -1 | 24
O=S(=O)(Nc1ccc(N=Nc2ccccc2)cc1)c1ccccc1 | -8 | 25 | 31 | 0 | .
Nc1ncc2c(n1)-c1cc(Cl)ccc1SC2 | 29* | -2 | 9 | -2 | 5
C=CCOC(=O)C(CO)NC(=O)CCCC(=O)O (configuration not stated) | . | . | 2 | . | .
N#Cc1ccc(NC(=O)Nc2ccc(Oc3ccc(NC(=O)Nc4ccc(C#N)cc4)cc3)cc2)cc1 | 28* | 21 | 8 | 32* | -2
O=C(Nc1ccc(-c2csc(Nc3ccc(Cl)cc3)n2)cc1)c1cc([N+](=O)[O-])cc(C(F)(F)F)c1 | 43* | 35 | 30 | 20* | 8
C[C@H](O)[C@@H]1C(=O)N2CCc3c([nH]c4c(-c5ccc6c(c5)OCO6)cccc34)[C@@H]2C[C@@H]1N(C)C(=O)Nc1ccccc1 | . | . | 4 | . | .
O=C(CN1CCOCC1)Nc1ccc(-c2nc3ccccc3[nH]2)cc1 | 3 | -4 | -1 | -7 | .
O=C(c1cc(F)ccc1F)N1CCCC(c2nc(-c3cccs3)no2)C1 (configuration not stated) | . | . | 1 | . | .
COc1cccc(-c2ccc(CC[C@H]3O[C@H]4CC[C@@H](CO)O[C@H]4C[C@H]3NC(=O)c3cnccn3)cc2)c1 | . | . | 2 | . | .
O=C1Nc2ccccc2SC1c1ccccc1 (configuration not stated) | -9 | -4 | -1 | 1 | .
Nc1ccccc1C(=O)/C=C/c1ccc2c(c1)OCO2 | -4 | 0 | 2 | 5 | .
N#CCC(=O)N/N=C/c1cc(Br)ccc1OCc1cccc2ccccc12 | 26* | 9 | 14 | 20* | 29
Oc1ccc(C[C@H]2CNC(=S)N2CC2CCCN2C[C@H](Cc2ccccc2)N2C[C@H](Cc3ccc(O)cc3)N(CCc3ccccc3)C2=S)cc1 (some centres not stated) | 53* | -92 | 22 | 31* | 58*
CCOc1ccc(CCN2C(=S)N([C@@H](CC(C)C)CN3CCCC3CN3C(=S)NC[C@@H]3Cc3ccc(O)cc3)C[C@@H]2Cc2ccccc2)cc1 (some centres not stated) | 34* | -145 | 13 | 31* | 10
Cn1cc(C(=O)c2ccc(Cl)cc2Cl)cc1C(=O)N/N=C(\N)COc1ccc(Cl)cc1Cl | 41* | 48 | 13 | -1 | 29
Cc1cc(-c2n[nH]c(=S)n2N=Cc2ccc(O)cc2)n[nH]1 | . | . | 2 | . | .
